The target of assay [1] is Rap guanine nucleotide exchange factor 3 (Homo sapiens) (UniProt O95398). The assay is described as follows: Confirmatory qHTS for antagonist of cAMP-regulated guanine nucleotide exchange factor 3 (EPAC1) (AID 1645880). Note: nearly all actives have a fitted effect of over 55% in size. Note: potency is the fitted concentration of half-maximal effect. Put shortly:
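Released BODIPY-GDP fluoresces less than Rap1-bound BODIPY-GDP; the signal is followed at 480/540 nm at 5-min intervals over 30 min, after 5 min at room temperature. Reactions contain 100 nM EPAC1, 250 nM RAP1B-BODIPY-GDP and 50 uM GDP; results are normalized to ATA and DMSO.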
Background: In qHTS, concentration-response curves come from the screen itself.

The target is the same in assay [2]. The assay is described as follows: Confirmatory qHTS for agonist of cAMP-regulated guanine nucleotide exchange factor 3 (EPAC1) (AID 1645881).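 For activation: EPAC1 catalysed release of BODIPY-GDP from Rap1B seen as fluorescence loss; 100% = effect of cAMP agonist control.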 Note: nearly all actives have a fitted effect of over 75% in size. Note: potency is the fitted concentration of half-maximal effect.
The target in assay [3] is Rap guanine nucleotide exchange factor 4 (Homo sapiens) (UniProt Q8WZA2). The assay is described as follows: Confirmatory qHTS for agonist of cAMP-regulated guanine nucleotide exchange factor 4 (EPAC2) (AID 1645884). For activation: % is set by controls: 0 for no effect and ±100 for the full control effect.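 Note: nucleotide exchange releases bodipy-GDP from Rap1 and this lowers its fluorescence; nearly all actives have a fitted effect of over 65% in size.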 Note: potency is the fitted concentration of half-maximal effect.
Chain of Rap guanine nucleotide exchange factor 4 (Homo sapiens) (Q8WZA2 whole entry, looked up): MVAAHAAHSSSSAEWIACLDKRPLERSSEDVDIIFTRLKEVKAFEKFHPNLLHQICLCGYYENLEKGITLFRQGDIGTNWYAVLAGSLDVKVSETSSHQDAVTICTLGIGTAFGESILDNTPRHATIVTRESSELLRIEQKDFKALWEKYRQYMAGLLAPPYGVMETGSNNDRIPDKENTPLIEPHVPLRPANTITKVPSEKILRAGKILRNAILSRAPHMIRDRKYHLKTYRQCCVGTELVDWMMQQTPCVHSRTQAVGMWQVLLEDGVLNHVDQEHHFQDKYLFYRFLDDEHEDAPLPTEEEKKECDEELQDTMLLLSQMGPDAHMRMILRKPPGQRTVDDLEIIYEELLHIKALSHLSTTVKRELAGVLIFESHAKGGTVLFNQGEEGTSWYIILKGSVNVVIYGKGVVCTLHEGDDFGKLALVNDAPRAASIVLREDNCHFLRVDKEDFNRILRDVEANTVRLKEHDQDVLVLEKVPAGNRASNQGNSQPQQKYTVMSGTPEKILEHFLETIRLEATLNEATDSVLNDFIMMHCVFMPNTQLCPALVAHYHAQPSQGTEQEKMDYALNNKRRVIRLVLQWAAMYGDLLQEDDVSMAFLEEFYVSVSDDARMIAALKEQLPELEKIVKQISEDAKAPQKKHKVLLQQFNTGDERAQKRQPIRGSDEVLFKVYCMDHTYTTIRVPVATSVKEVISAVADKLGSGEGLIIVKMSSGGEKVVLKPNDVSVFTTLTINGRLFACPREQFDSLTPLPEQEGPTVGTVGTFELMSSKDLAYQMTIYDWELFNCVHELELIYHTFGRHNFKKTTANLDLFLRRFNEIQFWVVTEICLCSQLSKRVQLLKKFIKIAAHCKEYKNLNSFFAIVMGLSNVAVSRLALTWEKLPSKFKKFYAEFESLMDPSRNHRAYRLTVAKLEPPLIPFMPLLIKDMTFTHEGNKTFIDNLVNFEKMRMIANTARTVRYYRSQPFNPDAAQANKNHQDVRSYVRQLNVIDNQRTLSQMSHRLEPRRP
Assay [4] has the same target. The assay is described as follows: Confirmatory qHTS for antagonist of cAMP-regulated guanine nucleotide exchange factor 4 (EPAC2) (AID 1645885). For activity change, negative = inhibition: % is set by controls: 0 for no effect and ±100 for the full control effect. Note: nearly all actives have a fitted effect of over 25% in size. Note: potency is the fitted concentration of half-maximal effect.
The target in assay [5] is Rap guanine nucleotide exchange factor 3 (Homo sapiens) (UniProt O95398). Put plainly: Counterscreen qHTS for antagonist of cAMP-regulated guanine nucleotide exchange factor 3 (EPAC1) (AID 1645888). Note: % of control where 0% means no effect. Put shortly: (§1)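 Rap1B-BODIPY-GDP 250 nM + GDP 50 uM; cpds 7-pt, final 9.74 nM–152 uM (activator mode) or from 7.32 nM upwards (inhibitor mode); RT; FI 480/540 nm at 5 and 30 min, then ± cAMP, reread.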
Chain of Rap guanine nucleotide exchange factor 3 (Homo sapiens) (O95398 whole entry, looked up): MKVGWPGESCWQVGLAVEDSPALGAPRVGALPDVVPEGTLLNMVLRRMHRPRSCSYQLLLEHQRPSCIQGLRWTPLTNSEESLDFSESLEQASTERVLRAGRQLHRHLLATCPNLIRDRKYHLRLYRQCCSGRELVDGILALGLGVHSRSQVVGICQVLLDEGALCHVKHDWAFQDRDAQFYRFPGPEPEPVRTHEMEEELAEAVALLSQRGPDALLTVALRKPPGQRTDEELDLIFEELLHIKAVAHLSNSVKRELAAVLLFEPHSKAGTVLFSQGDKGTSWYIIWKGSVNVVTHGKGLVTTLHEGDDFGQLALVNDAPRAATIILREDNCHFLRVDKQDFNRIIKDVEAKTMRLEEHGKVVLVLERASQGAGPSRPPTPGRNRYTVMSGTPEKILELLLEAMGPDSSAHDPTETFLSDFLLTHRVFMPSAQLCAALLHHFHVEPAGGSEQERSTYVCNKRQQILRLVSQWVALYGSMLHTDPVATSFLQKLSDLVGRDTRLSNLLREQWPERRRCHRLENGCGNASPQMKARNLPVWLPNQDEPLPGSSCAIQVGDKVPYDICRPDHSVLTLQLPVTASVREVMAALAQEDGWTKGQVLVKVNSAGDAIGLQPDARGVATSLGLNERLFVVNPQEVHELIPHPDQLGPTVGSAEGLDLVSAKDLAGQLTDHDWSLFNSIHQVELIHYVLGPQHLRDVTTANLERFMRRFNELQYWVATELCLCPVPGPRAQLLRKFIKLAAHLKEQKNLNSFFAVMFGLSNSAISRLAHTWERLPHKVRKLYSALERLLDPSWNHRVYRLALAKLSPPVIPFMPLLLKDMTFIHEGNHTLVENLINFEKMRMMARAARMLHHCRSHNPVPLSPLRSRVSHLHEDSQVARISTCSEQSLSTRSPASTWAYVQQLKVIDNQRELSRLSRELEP

The target is the same in assay [6]. The assay is described as follows: Counterscreen qHTS for agonist of cAMP-regulated guanine nucleotide exchange factor 3 (EPAC1) (AID 1645889). Note: % of control where 0% means no effect; nearly all actives have a fitted effect of over 40% in size. In a few lines:
as §1
Background: A counterscreen serves to expose hits that act by an unwanted route or on another target.

Records with an inconclusive call do not appear. Values without a mark were called inactive. Calls of active or inactive are those of the source. Calls come from the whole dose curve; as a rule, active = well fitted curve in the direction sought with a large enough effect; inconclusive = small, poorly fitted or top-dose-only effect, or another doubt; inactive = no such curve, though single readings can be large; an effect the other way counts as inactive or inconclusive.

Take `Cc1nn(CCc2nc(-c3ccco3)cs2)c2[nH]c(=O)cc(C(F)(F)F)c12`: the Potency result in assay [1], in assay [2], in assay [3], in assay [4], in assay [5] and in assay [6] was “inactive” throughout.
Turning to `N#Cc1c(-c2ccccc2)nc(SCc2ccc(Cl)cc2)[nH]c1=O`, the Potency in assay [1] and in assay [4] was 33.8 µM (active) in each case. For the same molecule, the Potency result in assay [2], in assay [3], in assay [5] and in assay [6] was “inactive” throughout.
For `Cc1c(C(=O)N2CCCCC2)oc2ccc(Br)cc12`, the Potency entry in assay [1], in assay [2], in assay [3], in assay [4], in assay [5] and in assay [6] was “inactive” in each case.
For the molecule `COc1ccccc1OCCCSc1nc(-c2ccc(C(C)(C)C)cc2)nc2cc(=O)[nH]n12`, the Potency in assay [1] is 67.5 µM (active). The Potency result in assay [2], in assay [3], in assay [4], in assay [5] and in assay [6] was “inactive” each time.
Take `CC1(C)Cc2ccccc2-c2nnc(-c3ccc4ccccc4n3)n21`: the Potency entry in assay [1], in assay [2], in assay [3], in assay [4], in assay [5] and in assay [6] was “inactive” throughout.
For `O=C(O)c1cc(N/N=C/c2ccncc2)ccc1Cl`, the Potency result in assay [1], in assay [2] and in assay [4] was “inactive” throughout. For the same molecule, the activation was 1.56% [at 17.1 µM, percent relative to cAMP agonist control] in assay [3] and 24.2% [at 30.8 µM] in assay [6]. In assay [5], the activity change, negative = inhibition was -14% [at 30.8 µM].
Regarding `COc1ccc(OC)c(/C=c2\sc3nc(-c4cccs4)nn3c2=O)c1`, the Potency entry in assay [1], in assay [4], in assay [5] and in assay [6] was “inactive” throughout. Moreover, the Potency in assay [2] was 89.1 µM (active); in assay [3], 100 µM (active).
Take `COc1ccc(N(C)C(=O)CC2(CC(=O)O)CCCCC2)cc1`: the Potency result in assay [1], in assay [2] and in assay [4] was “inactive” throughout. For the same molecule, the activation in assay [3] is 8.49% [at 17.1 µM, percent relative to cAMP agonist control]; in assay [6], 2.37% [at 30.8 µM]. For the same molecule, the activity change, negative = inhibition in assay [5] was 1.07% [at 30.8 µM].
As for `C=CCn1c(CSCc2ccc(Cl)cc2Cl)nnc1SCC(=O)Nc1ccc(C(=O)O)cc1`, the Potency result in assay [1], in assay [2] and in assay [4] was “inactive” each time. Moreover, the activation was 0.968% [at 17.1 µM, percent relative to cAMP agonist control] in assay [3] and 4.51% [at 30.8 µM] in assay [6]. Also, the activity change, negative = inhibition in assay [5] is -5.41% [at 30.8 µM].
As for `CC1(C(=O)NS(=O)(=O)c2ccc(Cl)s2)CCN1C(=O)C1(c2ccccc2)CCCC1` (stereo unspecified), the Potency in assay [1] was 37.9 µM (active); in assay [4] it was 8.49 µM (active). Further, the Potency result in assay [2], in assay [3], in assay [5] and in assay [6] was “inactive” each time.
On to `Cn1cc([C@]2(O)C(=O)Nc3ccc(F)cc32)c2ccccc21`, for which the Potency result in assay [1], in assay [2] and in assay [4] was “inactive” throughout. For the same molecule, the activation in assay [3] is -4.66% [at 17.1 µM, percent relative to cAMP agonist control]; in assay [6], 12.7% [at 30.8 µM]. In addition, in assay [5], the activity change, negative = inhibition is -17.1% [at 30.8 µM].
For `CC1(C(=O)NS(=O)(=O)c2cccc(F)c2)CCN1C(=O)C1(c2ccc(Cl)cc2)CCC1` (stereo unspecified), the Potency in assay [1] was 19 µM (active). Also, the Potency entry in assay [2], in assay [3], in assay [4], in assay [5] and in assay [6] was “inactive” in each case.
As to `COc1cc(/C=C2\SC(=O)NC2=O)ccc1Oc1ccc([N+](=O)[O-])cc1[N+](=O)[O-]`, the Potency in assay [1] is 42.6 µM (active). In addition, the Potency result in assay [2], in assay [3], in assay [4], in assay [5] and in assay [6] was “inactive” throughout.
As to `O=C(NS(=O)(=O)c1ccc2ccc(S(=O)(=O)NCCSc3ccccc3)cc2c1)c1cccc2ccccc12`, the Potency in assay [1] is 42.6 µM (active); in assay [4] it was 67.5 µM (active). Further, the Potency entry in assay [2], in assay [3], in assay [5] and in assay [6] was “inactive” in each case.
For `CC1Cc2cc(C(=O)O)ccc2O1` (stereo unspecified), the Potency result in assay [1], in assay [2], in assay [3], in assay [4], in assay [5] and in assay [6] was “inactive” each time.
Consider `COc1ccc(-c2c(-c3ccccc3OC)oc3ccccc23)cc1F`, for which the Potency entry in assay [1], in assay [2], in assay [3], in assay [5] and in assay [6] was “inactive” in each case. Also, in assay [4], the Potency was 6.75 µM (active).
For the molecule `Cc1ccc(-c2nc3ccc(Br)cn3c2Cc2ccccc2C(F)(F)F)cc1`, the Potency in assay [1] was 84.9 µM (active); in assay [4], 47.8 µM (active). Further, the Potency result in assay [2], in assay [3], in assay [5] and in assay [6] was “inactive” each time.
As to `O=C(N/N=C/c1c(O)n(-c2ccccc2Cl)c(=O)c2ccccc12)c1cccnc1`, in assay [1], the Potency is 3.38 µM (active). Besides, the Potency result in assay [2], in assay [3], in assay [4], in assay [5] and in assay [6] was “inactive” in each case.
As to `COC(=O)c1cc2sccc2n1Cc1ccc(F)cc1`, the Potency entry in assay [1], in assay [2], in assay [3], in assay [4], in assay [5] and in assay [6] was “inactive” each time.
As for `COc1ccc(C(C)=O)cc1COc1ccc(F)cc1`, the Potency result in assay [1], in assay [2] and in assay [4] was “inactive” throughout. For the same molecule, the activation in assay [3] was 4.69% [at 17.1 µM, percent relative to cAMP agonist control]; in assay [6], 4.32% [at 30.8 µM]. Also, the activity change, negative = inhibition in assay [5] is 5.38% [at 30.8 µM].
Consider `N#Cc1c(-c2ccccc2)nc(SCC(=O)N2c3ccccc3Sc3ccccc32)[nH]c1=O`, for which, in assay [1], the Potency was 19 µM (active). Also, the Potency result in assay [2], in assay [3], in assay [4], in assay [5] and in assay [6] was “inactive” in each case.

For the origin of these results see PubChem BioAssay (NCATS).
